Neddylation inh: cullin neddylation inhibition. inhibition, % at 25 µM. P61081+Q13564. TR-FRET cullin neddylation, biochemical. actives 0.58% (n = 360,000); in the data active = inhibition above about 36%
PfGluPho inh: PfG6PD (Plasmodium falciparum) enzyme inhibition; PfGluPho enzyme, NADPH resazurin-diaphorase fluorescence; inhibition, % at 20 µM; actives 0.78% (n = 350,000);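 active = inhibition reaching at least a set limit at 20 µM in the primary screen, cut at about 59% in these data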;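 note: 0% = DMSO wells with substrate and 100% = DMSO wells lacking glucose-6-phosphate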
NPR2 activator: GC-B (human) receptor activation. P20594. HEK293-GC-B cells, CNP EC30, cGMP TR-FRET; 0% at EC30 CNP, 100% saturating CNP. activation, % at 10 µM. actives 0.11% (n = 370,000). AID 1920062;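 active = activation at 10 µM reaching about 35% in either raw or pattern-adjusted values, limit read from the data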
APOBEC3G inh: inhibitors of human APOBEC3G DNA deaminase | inhibition, % at 20 µM | recombinant A3G, ssDNA deamination FAM/TAMRA fluorescence | actives 0.28% (n = 330,000);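 active = inhibition of at least 40% at 20 µM, with no more than 30% in the related APOBEC3A deaminase screen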;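 note: plate controls were DMSO wells with A3G for no effect and wells lacking A3G enzyme for full effect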
Target sequence (Q9HC16 whole entry, looked up): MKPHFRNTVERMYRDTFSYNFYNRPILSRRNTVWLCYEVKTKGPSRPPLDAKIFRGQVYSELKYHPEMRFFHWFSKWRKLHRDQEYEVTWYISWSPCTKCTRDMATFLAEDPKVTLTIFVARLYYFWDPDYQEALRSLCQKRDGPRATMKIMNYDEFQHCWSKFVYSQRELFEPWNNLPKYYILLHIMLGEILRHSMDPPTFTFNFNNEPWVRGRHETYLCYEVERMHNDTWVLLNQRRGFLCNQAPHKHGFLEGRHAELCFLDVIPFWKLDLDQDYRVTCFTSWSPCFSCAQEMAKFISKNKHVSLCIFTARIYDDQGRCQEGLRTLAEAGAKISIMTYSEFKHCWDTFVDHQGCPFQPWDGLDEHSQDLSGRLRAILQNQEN
NPR1 activator: GC-A (human) enzyme activation; P16066; actives 0.14% (n = 370,000); activation, % at 10 µM; AID 1671463; HEK293 GC-A cells, cGMP TR-FRET, EC30 ANP; 0% at EC30 ANP, 100% saturating ANP; in the data active = activation above about 40%
APOBEC3A inh: blocks human APOBEC3A ssDNA deamination. actives 0.41% (n = 330,000). P31941. inhibition, % at 20 µM. recombinant A3A, FAM/TAMRA ssDNA deamination fluorescence;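 active = at least 40% inhibition at 20 µM here, with at most 30% in a related deaminase screen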;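 note: plate controls were A3A with DMSO for no effect and wells lacking A3A enzyme for full effect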
Target sequence (P31941 whole entry, looked up): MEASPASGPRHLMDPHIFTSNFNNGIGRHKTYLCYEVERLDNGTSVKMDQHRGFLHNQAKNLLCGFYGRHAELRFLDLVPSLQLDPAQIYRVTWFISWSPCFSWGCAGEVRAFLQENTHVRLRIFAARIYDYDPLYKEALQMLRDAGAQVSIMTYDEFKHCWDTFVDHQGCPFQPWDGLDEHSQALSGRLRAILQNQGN
PfGluPho conf: PfG6PD inhibition, single-dose confirmed; actives 34% (n = 2,400); AID 504753; inhibition, % at 20 µM; recombinant PfGluPho, NADPH-diaphorase-resazurin fluorescence; shares compounds with PfGluPho inh;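 active = inhibition of at least 50% at 20 µM in any single replicate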;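 note: 0% = DMSO with substrate and 100% = DMSO lacking glucose-6-phosphate substrate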
Diaphorase 10uM: diaphorase inhibition or oxidation at 10 uM NADPH; shares compounds with PfGluPho inh; diaphorase-coupled resazurin reduction, fluorescence, NADPH 10 uM; inhibition, % at 20 µM; actives 39% (n = 820);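 active = average inhibition reaching 50% or more with the compound at 20 µM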;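 note: resorufin red fluorescence formed as diaphorase reduces resazurin using NADPH; 0% = DMSO with enzyme and 100% = DMSO without enzyme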
Diaph ctr 30uM: diaphorase inhibition or oxidation at 30 uM NADPH | shares compounds with PfGluPho inh | Diaphorase/resazurin coupled assay, resorufin fluorescence | inhibition, % at 20 µM | actives 29% (n = 820);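 active = inhibition averaging 50% or more, tested at 20 µM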;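 note: 0% = DMSO with enzyme and 100% = DMSO wells lacking diaphorase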
* hit, by the source's call; x = no result given. An excerpt weighted towards active compounds, which were near 2% of everything screened.

SMILES	Neddylation inh	PfGluPho inh	NPR2 activator	APOBEC3G inh	NPR1 activator	APOBEC3A inh	PfGluPho conf	others
Cc1nnc(N/N=C/c2ccc(-c3ccc(Br)cc3)o2)n1N	15	61*	-7	-7	20	-1	48
COC(=O)C1=C(C)N(Cc2ccccc2)C(=NCc2cccc(C(F)(F)F)c2)N[C@H]1c1cccc(C(F)(F)F)c1	-4	7	x	-6	x	-2	x
Cc1ccc(S(=O)(=O)N2CCOCC2)cc1C(=O)OCC(=O)c1c(N)n(C)c(=O)n(C)c1=O	23	-10	3	1	6	3	x
CC(NCc1ccco1)C(=O)N1CCOCC1 (configuration not stated)	x	x	-9	x	1	x	x
Cc1c(C(=O)Nc2nc(-c3ccccn3)cs2)oc2ccccc12	24	62*	x	25	x	4	25
O=C(Cc1csc(N2CCOCC2)n1)N/N=C/c1ccc(O)c(O)c1O	-17	72*	0	x	-3	x	62*	Diaphorase 10uM=57*;Diaph ctr 30uM=64*
Oc1c(Cl)cc(Cl)cc1/C=C/c1ccc2cccc(O)c2n1	31	81*	8	-30	16	-19	16
Cc1cc(N/N=C/c2cccc(Cl)c2)nc(NCc2ccccc2)n1	16	39	-7	-5	2	3	x
CCCc1nc(SCc2ccc(Cl)cc2Cl)n[nH]1	-6	72*	-4	-6	-2	-3	44
O=c1c2cc3cccnc3nc2ncn1Cc1cccs1	x	x	-5	x	-5	x	x
O=C(Nc1nnc(S(=O)(=O)N2CCCCCC2)s1)c1ccc(Cl)cc1	-31	80*	4	-6	7	-2	20
Cc1cccc(OCCC(=O)NCC(=O)Nc2cccc(C)c2C)c1	0	105*	-2	-5	-4	8	91*	Diaphorase 10uM=81*;Diaph ctr 30uM=67*
COC(=O)CCCC1=CC2=CC(=O)C(C)(OC(=O)c3cccs3)C(=O)C2=CN1Cc1ccccc1 (configuration not stated)	-10	75*	0	-3	5	0	43
COC(=O)[C@]12C[C@H](CC(=O)N3CCSCC3)C(=O)N(Cc3ccccc3)C1=C[C@H](C(C)C)O[C@@H]2C1CC1	x	x	-4	x	-2	x	x
COc1cc(SC)ccc1C(=O)Nc1ccc2ncccc2c1	-258	81*	-1	-5	-5	5	12
C=CCn1c(COc2ccc(C)cc2)nnc1SCc1ccc([N+](=O)[O-])cc1	x	x	-7	x	-7	x	x
COCC(=O)OC1CCn2c1nc1c2C(=O)C(C)=C(NC(C)=O)C1=O (configuration not stated)	-46	123*	3	x	-5	x	104*	Diaphorase 10uM=99*;Diaph ctr 30uM=89*
CCC(C(=O)Nc1ccccc1N1CCCC1)c1cccc(OC)c1 (configuration not stated)	x	x	-6	x	-11	x	x
COc1cc(N)c2ncccc2c1Br	-18	57	-3	x	5	x	x
CC(=O)N1CCc2c1cccc2S(=O)(=O)NC(CC(C)C)C(=O)Nc1ccc(Cl)c(Cl)c1 (configuration not stated)	x	x	-5	x	-5	x	x
C=CCN(CC=C)C(=S)NC(=O)c1ccc([N+](=O)[O-])cc1	-31	86*	6	-6	2	-3	-7
O=C(NCCN1CCC(Cc2ccccc2)CC1)C1CCCN(S(=O)(=O)c2ccccc2[N+](=O)[O-])C1 (configuration not stated)	x	x	-5	x	-2	x	x
Nc1ccccc1SC(CC(=O)c1ccccc1)c1ccc([N+](=O)[O-])cc1 (configuration not stated)	-31	61*	-12	x	3	x	10
COC(=O)c1ccc(CSc2nc3ccccc3s2)o1	11	14	x	-4	x	-6	x
CC(=O)N1CCC(C(=O)N2CCN(S(=O)(=O)c3ccc(F)cc3)CC2)CC1	2	1	1	0	0	0	x
SMILES	Neddylation inh	PfGluPho inh	NPR2 activator	APOBEC3G inh	NPR1 activator	APOBEC3A inh	PfGluPho conf	others
Cc1nc2ccc(Br)cn2c1C(=O)N/N=C\c1ccc(C(C)C)cc1	6	-1	-7	-5	-7	-6	x
O=C(CCSCCC(=O)NN=Cc1ccccc1)NN=Cc1ccccc1	-18	72*	3	x	-4	x	55*	Diaphorase 10uM=49;Diaph ctr 30uM=45
CC(=O)N1CCN(c2ccc(NCc3cccc4ccccc34)cc2)CC1	-2	63*	-11	-8	6	-5	24
Brc1cccc(C=Nc2cccc3ncccc23)c1	33	10	-5	-10	2	-7	x
CCn1c2c(n(C(C)=O)c1=O)C[C@@H](c1ccccc1)[C@@H](C)[C@@H](C(=O)N1CCCC1)C2	x	x	5	x	0	x	x
COC(=O)c1ccc(CCc2cc(O)c(Br)cc2O)cc1	0	119*	6	x	5	x	19
O=C(NCCN1CCC(Cc2ccccc2)CC1)C1CCCN(S(=O)(=O)c2ccc(Cl)s2)C1 (configuration not stated)	x	x	-18	x	-13	x	x
Cc1cccc(C(=O)Nc2sc3c(c2C(=O)O)CCC3)c1	30	60*	-9	-7	2	0	18
O=Nc1c(O)[nH]c2ccc(F)cc12	-8	-13	-7	-3	0	-1	x
OCCN1CCCC12CCC(c1ccccc1)CC2 (configuration not stated)	x	x	-3	x	5	x	x
CC1=CC(C)(C)Nc2ccc(OC(=O)CN3C(=O)c4cccc5cccc(c45)C3=O)cc21	18	91*	2	x	-3	x	85*	Diaphorase 10uM=39;Diaph ctr 30uM=25
Cc1ccc(Nc2nnc(-c3ccc4c(c3)OCO4)o2)c(C)c1	-45	70*	1	3	3	-1	39
O=C(NC1CC1)c1cc(=S)[nH]c2ccccc12	17	60*	3	18	-1	-5	9
O=c1[nH]c2ccccc2c(O)c1-[n+]1ccccc1	4	40	5	7	2	2	x
CC1=CC(C)(C)NC(=S)N1c1cccc(Cl)c1	-7	27	-1	x	1	x	x
Cn1c(=O)c2[nH]c(-c3ccccc3)c(O)c2n(C)c1=O	14	71*	-4	-5	-8	0	59*	Diaphorase 10uM=-2;Diaph ctr 30uM=10
Cc1ccc(Nc2n[nH]c(=S)s2)cc1F	12	72*	-4	x	1	x	23
O=C(COc1ccccc1)NCC(=O)N/N=C/c1ccccc1	-1	34	0	-2	1	4	x

Compound activity as filed in PubChem.
